PubChem BioAssay AID1159580 (chemical genetic matrix, 2015)
Hit rate of the full screen: of about 5,500 compounds, about 2,000 (36%) were called active. Not shown: some 18% with an inconclusive outcome. No stated cut-off is given here; in the data, active means normalized growth mostly below about 0.91 (no sharp cut-off); inconclusive means no clear call, values can overlap the other calls; inactive means mostly above about 0.92. Some of the results follow.

Assay: chemical genetic growth profiling, strain panel (AID 1159580);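 further: tested at 20 µM; growth read once vehicle control cultures reached saturation at 30 °C; 1 = growth at the plate median or of vehicle wells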
Conditions: S. cerevisiae deletion strains, growth OD
[1] = locus YAL013W, strain DEP1, stronger effect = lower value
[2] = locus YDR150W, strain NUM1, stronger effect = lower value
[3] = locus YGR078C, strain PAC10, stronger effect = lower value
[4] = locus YHR030C, strain SLT2, stronger effect = lower value
[5] = locus YJR075W, strain HOC1, stronger effect = lower value
[6] = locus YMR263W, strain SAP30, stronger effect = lower value
[7] = locus YNL153C, strain GIM3, stronger effect = lower value
[8] = locus YNL322C, strain KRE1, stronger effect = lower value
[9] = locus YPL055C, strain LGE1, stronger effect = lower value
[10] = locus YPL241C, strain CIN2, stronger effect = lower value
[11] = locus YAL040C, strain CLN3, stronger effect = lower value
[12] = locus YCL061C, strain MRC1 (second series), stronger effect = lower value
[13] = locus YDR363W, strain ESC2, stronger effect = lower value
[14] = locus YER002W, strain NOP16, stronger effect = lower value
[15] = locus YNL175C, strain NOP13, stronger effect = lower value
[16] = locus YNL197C, strain WHI3, stronger effect = lower value
[17] = locus YNL224C, strain SQS1, stronger effect = lower value
[18] = locus YOR083W, strain WHI5 (second series), stronger effect = lower value

Measured: normalized growth

CCN(CC)C(=O)c1[nH]c(C)c(C)c1C
inactive: [1] 1.01 | locus YBR229C, strain ROT2, stronger effect = lower value 1 | locus YCL061C, strain MRC1, stronger effect = lower value 1.01 | locus YDL101C, strain DUN1, stronger effect = lower value 0.994 | [2] 1.01 | locus YEL061C, strain CIN8, stronger effect = lower value 0.985 | [3] 1.01 | locus YGR229C, strain SMI1, stronger effect = lower value 1.02 | [4] 1 | locus YHR087W, strain rtc3, stronger effect = lower value 0.998 | locus YJR043C, strain POL32, stronger effect = lower value 0.997 | [5] 1.01 | locus YLR039C, strain RIC1, stronger effect = lower value 1.02 | locus YLR058C, strain SHM2 (second series), stronger effect = lower value 1.01 | locus YLR085C, strain ARP6, stronger effect = lower value 1.03 | locus YLR262C, strain YPT6, stronger effect = lower value 0.995 | locus YML094W, strain GIM5, stronger effect = lower value 1.02 | locus YMR219W, strain ESC1, stronger effect = lower value 1.02 | [6] 1.01 | [7] 1 | locus YNL298W, strain CLA4 (second series), stronger effect = lower value 1.01 | [8] 0.985 | locus YNR030W, strain Alg12, stronger effect = lower value 1 | locus YOL006C, strain TOP1, stronger effect = lower value 1.04 | [9] 1.02 | [10] 0.994 | locus YPR135W, strain CTF4, stronger effect = lower value 1.06

COC(=O)[C@@H]1[C@H]2C[C@H]3c4[nH]c5ccccc5c4CCN3C[C@@H]2CC[C@@H]1O
inactive: [1] 0.98 | [11] 1.03 | [12] 0.99 | [2] 1.01 | [13] 0.981 | [14] 1 | [3] 0.987 | [5] 0.98 | [6] 0.987 | locus YMR307W, strain GAS1, stronger effect = lower value 1 | [15] 1 | [16] 0.984 | [17] 0.981 | [8] 0.952 | [18] 0.975 | [9] 0.983

O=C(O)Cc1cnc[nH]1
inactive: [1] 1.04 | [11] 1.04 | [12] 1.02 | [2] 1.04 | [13] 1.02 | [14] 1.01 | [4] 0.992 | locus YHR079C, strain IRE1, stronger effect = lower value 1.01 | locus YJL095W, strain BCK1, stronger effect = lower value 1 | locus YJR066W, strain TOR1, stronger effect = lower value 0.985 | locus YLR113W, strain HOG1, stronger effect = lower value 1 | [7] 1.03 | [15] 1 | locus YNL183C, strain NPR1, stronger effect = lower value 0.938 | [16] 1.01 | [17] 1 | [8] 1.02 | [18] 1.01 | locus YOR231W, strain MKK1, stronger effect = lower value 1 | [10] 1.01 | locus YPL256C, strain CLN2, stronger effect = lower value 1
